Source: PubChem BioAssay
JMJD2A Tudor – JMJD2A Tudor domain (human) inhibition; Potency, µM (highest dose often 114 µM), most hits filed as inhibitors; 390,000 compounds, 4.4% hits; O75164; AlphaScreen JMJD2A-Tudor / H3K4me3 peptide binding; AID 504339; note: nearly all actives have a fitted effect of over 50% in size
G9a block – G9a (human) methyltransferase inhibition; 350,000 compounds, 8.8% hits; AID 504332; Potency, µM (highest dose often 102 µM), actives largely listed as inhibitors; G9a H3K9 monomethylation, AlphaScreen, 2 h; note: nearly all actives have a fitted effect of over 75% in size
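G9a (20 nM) was preincubated 15 min with compound, then reacted 2 h at room temperature with 500 nM biotin-H3K9 peptide and 20 µM SAM. Monomethyl-H3K9 detected by AlphaScreen using anti-H3K9me1 antibody.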
L3MBTL1 block – L3MBTL1 (human) inhibition. Q9Y468. AlphaScreen L3MBTL1–H3K9me1 peptide binding. Potency, µM (titrated, usually from 57.1 µM), actives largely listed as inhibitors. 230,000 compounds, 0.66% hits. AID 485360; note: nearly all actives have a fitted effect of over 60% in size
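AlphaScreen proximity signal between nickel-chelate acceptor and streptavidin donor beads (final 10 ug/mL) reports binding of 50 nM L3MBTL1 to 75 nM biotin-H3 K9me1 peptide; complex incubated with compounds 30 min at room temperature; cefsulodin titration as control.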
BAZ2B block – inhibitors of human BAZ2B bromodomain. AlphaScreen BAZ2B-H3K14Ac peptide displacement. Q9UIF8. Potency, µM (series often up to 114 µM), most hits filed as inhibitors. AID 504333. 360,000 compounds, 4.4% hits; note: nearly all actives have a fitted effect of over 60% in size
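AlphaScreen luminescence quantifies BAZ2B engagement of H3K14Ac peptide; the protein and biotinylated peptide are both at 50 nM final, buffer PBS pH 7.4 with 0.01% Tween-20, all steps at room temperature.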
Sfp inh – Sfp phosphopantetheinyl transferase inhibition; Q9F4F7; Biochemical Sfp PPTase activity, qHTS; Potency, µM, usual class: inhibitors; 310,000 compounds, 3.5% hits;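 note: the enzyme is Sfp with the accession as filed and its product quenches rhodamine fluorescence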
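Fluorescence-quenching assay: 15 nM Sfp-PPTase preincubated 15 min at room temperature with compound, then 5 uM rhodamine-CoA and 12.5 uM BHQ-2-labelled YbbR peptide added. Fluorescence (ex 525/em 598 nm) read at start and after 30 min; difference gives rate.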
HP1b chromo inh – HP1-beta chromodomain-methylated histone interaction inhibition | P83916 | AlphaScreen HP1-beta / biotin-H3K9me3 peptide binding | Potency, µM (highest dose often 114 µM), most hits filed as inhibitors | 390,000 compounds, 0.56% hits | AID 540317; note: nearly all actives have a fitted effect of over 70% in size
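Compound inhibition of the preformed complex between 50 nM HP1-beta and 50 nM biotinylated H3K9me3 peptide was read by AlphaScreen. Buffer was PBS pH 7.4 with 0.01% Tween-20. Incubations ran 30 min at room temperature, with 10 ug/mL donor/acceptor beads.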
Hits are given with their value; i = inactive; ? = inconclusive; nt = not tested or not shown; ! = a repeat was not active; [ ] = remark or other dose. Rows were chosen to be rich in hits. Some 12% of all compounds tested hit in one or more screens of this group. Calls come from the whole dose curve; as a rule, active = well fitted curve in the direction sought with a large enough effect; inconclusive = small, poorly fitted or top-dose-only effect, or another doubt; inactive = no such curve, though single readings can be large; an effect the other way counts as inactive or inconclusive.

SMILES	JMJD2A Tudor	G9a block	L3MBTL1 block	BAZ2B block	Sfp inh	HP1b chromo inh
Cn1c(=O)[nH]c(=O)c2c1nc(Br)n2C/C=N/NC(N)=S	nt	i	i	i	56.2µM	nt
CCCCCc1cc(=O)oc2c(C(CCN3CCCC3)c3ccc(N(C)C)cc3)c(OC)cc(OC)c12 (centres undefined)	11µM	?	nt	8.9µM	79µM	?
CCCCCCCCNC(=O)/C(C#N)=C/c1ccccc1[N+](=O)[O-]	?	39.8µM	i	i	i	i
CC1CCc2c(sc(Nc3nc4c(F)cccc4s3)c2C(N)=O)C1 (centres undefined)	?	10µM	i	i	25.1µM	i
Cc1nn(C(C)(C)C)c(OC(=O)C(C)(C)C)c1Sc1ccccc1	i	i	nt	i	nt	i
CC(C)c1ccccc1OCC(=O)Nc1cc(S(=O)(=O)N2CCOCC2)ccc1N1CCCC1	?	28µM	i	i	nt	i
CCCN1C(=O)S/C(=C\c2ccc(N3CCOCC3)cc2C)C1=O	nt	i	i	?	i	nt
CS(=O)(=O)Nc1cccc(-c2cc(Nc3ccccc3)ncn2)c1	nt	i[0.501 µM]	nt	nt	i	nt
Nc1ccc(Oc2ccccc2-c2ccccc2)cc1	50µM	nt	nt	nt	nt	?
CCOC(=O)c1c(NC(=S)NCC2CCCO2)sc(C)c1C (centres undefined)	?	4.5µM	nt	nt	22µM	?
COc1ccc2c(=O)cc(-c3ccc(O)cc3)oc2c1	nt	nt	nt	nt	i	nt
C=CCc1ccccc1OCC(O)CNC (centres undefined)	i	50µM	i	i	i	i
Oc1cc(O)c(CN2CCOCC2)cc1CN1CCOCC1	79.4µM	nt	nt	nt	nt	70.8µM
CCN(c1ccc(OC)cc1)S(=O)(=O)c1nnc(NC(=O)c2ccccc2C)s1	i	i	nt	i	nt	i
Nc1nnc(Cc2c[nH]c3ccccc23)s1	i	45µM	i	i	i	i
Cc1ccc(NC(=O)CNCC2CCCCC2)cc1S(=O)(=O)N(C)C	22µM	?	i	?	i	i
O=C1Nc2ccccc2SC1c1ccccc1 (centres undefined)	i	i[0.501 µM]	nt	i	i	i
CC(O)CNc1nc2sc3c(c2c(=O)n1Cc1ccco1)CCCCC3 (centres undefined)	i	nt	i	i	?	i
Cc1csc2nc(COc3ccccc3NC(=O)c3ccccc3Cl)cc(=O)n12	i	i	nt	i	nt	i
Cc1c(Cl)cccc1-n1nc(C)c2c(C)cc(=O)n(CC(=O)N3CCCc4ccccc43)c21	i	i	nt	i	nt	i
CN(C)CCOC(c1ccc(Cl)cc1)c1ccccn1 (centres undefined)	i	44.7µM!	i	i	i	i
CCSC1=C(C#N)C(c2ccccc2Cl)C(C(=O)c2cccs2)C(O)(C(F)(F)F)N1 (centres undefined)	i	10µM	i	i	i	i
COc1ccc([N+](=O)[O-])cc1NC(=S)Nc1ccccc1	i	?	nt	i	?	i
CCc1c(C)sc2c1CCN(Cc1ccc(F)cc1)C2c1ccccc1 (centres undefined)	?	?	nt	i	nt	i
CCOC(=O)c1[nH]c2ccc(C)cc2c1N	?	1.78µM	i	i	17.8µM	i
SMILES	JMJD2A Tudor	G9a block	L3MBTL1 block	BAZ2B block	Sfp inh	HP1b chromo inh
CCOc1cc(/C=C2/SC(=S)NC2=O)ccc1OC(=O)c1ccco1	?	12.6µM	i	39.8µM	39.8µM	?
CC(C(=O)N(C)C1CCS(=O)(=O)C1)N1C(=O)/C(=C/c2cccs2)SC1=S (centres undefined)	?	i	nt	i	i	i
Cc1ccc(N(CC(=O)Nc2cccc(Cl)c2)S(=O)(=O)c2cccs2)cc1	i	i	nt	nt	nt	i
COc1ccc(C(=O)N2CCCC(Nc3ccc(C)c(C)c3)C2)c(OC)n1 (centres undefined)	i	44.7µM	nt	?	i	i
O=C(Cn1cc(COc2ccc(Br)cc2[N+](=O)[O-])nn1)c1ccc(O)cc1	50.1µM	nt	nt	nt	nt	i
CC(C)(C)c1ccc(C2CC2C(=O)N/N=C\c2ccc[nH]2)cc1 (centres undefined)	56.2µM	39.8µM	?	?	i	?
CC(C)[C@@H](CC(=O)N[C@@H]1CCCC[C@H]1C(=O)N[C@H](CC(=O)N[C@@H](CCC(=O)O)CC(=O)O)Cc1c[nH]c2ccccc12)NC(=O)C[C@H](Cc1c[nH]c2ccccc12)NC(=O)[C@@H]1CNCC[C@H]1N	nt	nt	nt	nt	i	nt
COc1ccccc1CN(Cc1cc2c(C)ccc(C)c2[nH]c1=O)Cc1nnnn1Cc1ccco1	i	13µM	i	i	20µM	i
O=C(O)CCCn1cc(NC(=O)COc2ccccc2F)cn1	79.4µM!	i	nt	i	i	i
CCCCN(CC)CCNC(=O)C1CCN(c2nnc(C)c3c(C)n(-c4ccc(C)cc4)nc23)CC1	i	?	nt	i	nt	i
COc1ccc(OC(=O)C(C)N2C(=O)c3ccccc3C2=O)cc1 (centres undefined)	i	i	i	i	i	i
O=C(c1cccc(F)c1)N1CCC2(CCN(Cc3ccncc3)CC2)CC1	nt	i[12.7 µM]	nt	nt	i	nt
O=C(Nc1ccc(F)c(Cl)c1)c1cc(S(=O)(=O)NCc2ccc3c(c2)OCO3)ccc1F	i	i	nt	i	nt	i
CC(=O)Nc1ccc(C(=O)Nc2nc(-c3ccccn3)cs2)cc1	56µM	?	i	5.6µM	16µM	i
O=[N+]([O-])c1ccc(Sc2n[nH]c(-c3ccccc3)n2)nc1	56.2µM	?	i	i	i	i
Cc1ccc(N2C(=O)C3C(c4ccccc4)N4CCCN4C3(C)C2=O)cc1 (centres undefined)	i	7.9µM	i	i	i	i
CCc1ccccc1NC(=O)C1CCCN(c2ncnc3onc(C)c23)C1 (centres undefined)	i	i	nt	i	nt	i
COc1ccc(C2c3c(oc4ccccc4c3=O)C(=O)N2CCN2CCOCC2)cc1OC (centres undefined)	i	nt	nt	nt	nt	i
CCc1cccc(C)c1NC(=O)CNCc1ccccc1	8.9µM	18µM	i	i	i	?
O=C(O)c1ccc2c(=O)n(-c3ccc(F)c(Cl)c3)c(=S)[nH]c2c1	i	?	i	i	i	i
CN(C)Cc1cc(O)c(CN(C)C)cc1O	0.79µM	1.4µM	3.2µM	22µM	25µM	?
COc1ccc(OCCN(C)Cc2c(O)ccc3ccccc23)cc1	?	7.1µM	nt	i	i	i
Cc1noc(C)c1C(=O)N1CCC2(CCN(C(=O)NC(C)C)CC2)CC1	nt	i[12.7 µM]	nt	nt	i	nt
O=C(CCCN1C(=O)/C(=C/c2ccccc2Cl)SC1=S)N1CCCC1	14µM	i[12.7 µM]	nt	14µM	?	?
C#CCOCCOCCOCCNc1nc(N2CCN(C(=O)Cn3cc(CCO)nn3)CC2)nc(N2CCN(C(=O)Cn3cc(CC(C)O)nn3)CC2)n1 (centres undefined)	i	nt	nt	nt	nt	i
Cc1cc(C)n2cc(CSc3nc4ccccc4[nH]3)nc2n1	i	20µM	i	i	i	i
O=C(N/N=C/c1ccccc1)c1ccc(N2CCOCC2)c([N+](=O)[O-])c1	i	i	i	i	i	i
CC1(c2nnc(-c3cccc(Cl)c3)o2)CC(c2cccc([N+](=O)[O-])c2)=NO1 (centres undefined)	?	45µM	i	i	i	i
CCOC(=O)c1c(-c2ccc(C)cc2)csc1NC(=O)c1nc(SCC)ncc1Cl	i	i	nt	i	nt	i
CSc1nnc(N2C(=O)C(O)=C(C(=O)c3ccco3)C2c2ccccc2F)s1 (centres undefined)	50µM	i[0.0925 µM]	nt	i	i	i
